Measurements published in PubChem BioAssay.

The molecules below were run against Torsin-1A (Homo sapiens) (UniProt O14656) (assay: torsin A binders from cell lysate, primary screen, small-molecule microarray, wild-type, 635/667 nm (AID 1149)). Conditions: COS7 hTOR1A-WT lysate, 635 nm fluorescence, higher = more signal.
Chain of Torsin-1A (Homo sapiens) (O14656 whole entry, looked up): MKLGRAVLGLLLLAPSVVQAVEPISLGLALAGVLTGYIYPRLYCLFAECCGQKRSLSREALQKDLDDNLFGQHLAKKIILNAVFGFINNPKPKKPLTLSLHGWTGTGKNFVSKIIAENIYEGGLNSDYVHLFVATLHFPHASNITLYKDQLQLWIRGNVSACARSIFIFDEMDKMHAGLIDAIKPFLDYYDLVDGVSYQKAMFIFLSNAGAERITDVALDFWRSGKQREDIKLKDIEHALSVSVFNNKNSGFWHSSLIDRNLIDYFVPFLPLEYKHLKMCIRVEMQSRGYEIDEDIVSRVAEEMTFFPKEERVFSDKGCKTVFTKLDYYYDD

Row | SMILES | composite z-score
1 | C=CCC(OC(C)=O)[C@@H]1[C@@H](N(Cc2ccc(-c3cccc(C(F)(F)F)c3)o2)C(=O)Cc2ccc(OC)cc2)c2cc(OCCCO)ccc2N1C(=O)Cc1ccc2ccccc2c1 (some centres undefined) | -1.96
2 | CO[C@H]1O[C@H](CO)[C@@H](OC(=O)c2ccc(Br)cc2)[C@@H]2OC(=O)[C@H](Cc3ccccc3)C/C=C/C[C@@H](Cc3ccccc3)C(=O)O[C@@H]12 | -0.295
3 | O=C(CS)NCCCCCCNC(=O)[C@@H]1C[C@@H]2C(=O)NCC(=O)N2[C@@H]1c1ccc(O)cc1 | 0.397
4 | COCCOC(=O)N1C(=O)[C@@]2(c3cc(C#CCNC(N)=O)ccc31)[C@H](c1ccc(OCCO)cc1)N1[C@H](c3ccccc3)[C@H](c3ccccc3)OC(=O)[C@H]1[C@@H]2C(=O)NC[C@H](O)c1ccccc1 | 0.367
5 | CC(C)C[C@@H]1NC(=O)CNC(=O)[C@@]23C(=O)N[C@@H](Cc4ccccc4)C2[C@H](C)[C@@]2(C)O[C@H]2C3/C=C/C/C=C\CNC1=O (some centres undefined) | 1.09
6 | COCCOC(=O)N1C(=O)[C@@]2(c3cc(C#CC4(O)CCCCCC4)ccc31)[C@H](c1ccc(OCCO)cc1)N1[C@H](c3ccccc3)[C@H](c3ccccc3)OC(=O)[C@H]1[C@@H]2C(=O)Nc1nc2ccccc2s1 | 0.494
7 | COCCOC(=O)N1C(=O)[C@@]2(c3cc(C#CCC(C(=O)OC)C(=O)OC)ccc31)[C@H](C(=O)NC[C@H](O)c1ccccc1)[C@H]1C(=O)O[C@H](c3ccccc3)[C@H](c3ccccc3)N1[C@@H]2c1ccc(O)cc1 | -0.431
8 | C=C(C(=O)CC[C@H](OC(=O)c1ccccc1-c1ccccc1C(=O)O)c1ccccc1OCCO)C(C)C | 0.659
9 | C=C(C)[C@@H]1CC=C(C(O)C2C=CC3C(=O)N(c4ccccc4)C(=O)C3N2Nc2ccc(C#N)cc2)CC1 (some centres undefined) | 0.202

The molecules below were run against Torsin-1A (Homo sapiens) (UniProt O14656) (assay: small-molecule binders of mutant TOR1A in lysate, primary screen, cell lysate, small-molecule microarray, COS7 lysate, 635/667 nm fluorescence (AID 1150;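 further: score pools 667 nm emission and signal to noise measuring lysate protein binding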)). Conditions: COS7 hTOR1A mutant lysate, 635 nm fluorescence, higher = more signal.

Row | SMILES | composite z-score
10 | COC(=O)C(CC#Cc1ccc2c(c1)[C@]1(C(=O)N2)[C@H](c2ccc(O)cc2)N2[C@H](c3ccccc3)[C@H](c3ccccc3)OC(=O)[C@H]2[C@@H]1C(=O)N1CCCCCCC1)C(=O)OC | 0.592
11 | CC(C)=CCCC(C)=CC(O)C1C=CC2C(=O)N(c3ccccc3)C(=O)C2N1Nc1ccccc1F (centres undefined) | -0.0306
12 | CN(C)CCCCNC(=O)[C@H]1C[C@H]2C(=O)N[C@@H](CCCC[N+](C)(C)C)C(=O)N2[C@H]1c1ccc(O)cc1 | 0.97
13 | CN(C)CCCNC(=O)[C@@H]1c2ccccc2C(=O)N(C2CCCCC2)[C@H]1c1ccc(CO)cc1 | 1.03
14 | CC(C)CNC(=O)[C@@H]1c2ccccc2C(=O)N(C2CCCCC2)[C@H]1c1ccc(CO)cc1 | -0.0175
15 | O=C1C2C=CC(C(O)c3ccco3)N(Nc3ccccc3)C2C(=O)N1c1ccccc1 (centres undefined) | 0.746
16 | COc1ccc([Si](C)(C)[C@@H]2[C@@H](CCn3cc([C@H](O)c4ccccc4)nn3)O[C@]3(C(=O)N(c4ccccc4)c4ccccc43)[C@H]2C)cc1 | 0.283
17 | CCCNC(=O)[C@@]1(Sc2ccc(C)cc2)CC(=O)N(C2CCCCC2)[C@@H]1c1ccc(CO)cc1I | 0.197
18 | COC(=O)C(CC#Cc1ccc2c(c1)[C@]1(C(=O)N2)[C@H](C(=O)Nc2nc3ccccc3s2)[C@H]2C(=O)O[C@H](c3ccccc3)[C@H](c3ccccc3)N2[C@@H]1c1ccc(OCCO)cc1)C(=O)OC | 0.541
19 | CC(=O)NCCCC[C@@H]1NC(=O)[C@@H]2C[C@H](C(=O)NCCCCCCN)[C@H](c3cccc(OCCO)c3)N2C1=O | 0.464
20 | COc1ccc([Si](C)(C)[C@H]2[C@H](CCO)O[C@@]3(C(=O)N(Cc4ccc(N5C(=O)c6ccccc6Oc6ccccc65)cc4)c4ccccc43)[C@@H]2C)cc1 | -0.889
21 | CCCCC=C[C@@H](NC(=O)c1ccccc1)c1ccccc1 | 0.0135
22 | COCCOC(=O)N1C(=O)[C@@]2(c3cc(C#CC4=CCCCC4)ccc31)[C@H](C(=O)N1CCCCCCC1)[C@H]1C(=O)O[C@H](c3ccccc3)[C@H](c3ccccc3)N1[C@@H]2c1ccc(OCCO)cc1 | 0.877
23 | COCCOC(=O)N1C(=O)[C@@]2(c3cc(C#CCNC(N)=O)ccc31)[C@H](c1ccc(O)cc1)N1[C@H](c3ccccc3)[C@H](c3ccccc3)OC(=O)[C@H]1[C@@H]2C(=O)N1CCN(c2ncccn2)CC1 | 0.747
24 | COCCOC(=O)N1C(=O)[C@@]2(c3cc(C#CCCO)ccc31)[C@H](c1ccccc1OCCO)N1[C@H](c3ccccc3)[C@H](c3ccccc3)OC(=O)[C@H]1[C@@H]2C(=O)N1CCCCCCC1 | 0.34
25 | CC(=O)N1CC(C(O)C2C=CC3C(=O)NC(=O)C3N2Nc2ccc(Cl)cc2Cl)c2ccccc21 (centres undefined) | 0.545
26 | COc1cc2c(cc1OC)CN(C(=O)[C@@H]1[C@H]3C(=O)O[C@H](c4ccccc4)[C@H](c4ccccc4)N3[C@H](c3ccc(O)cc3)[C@@]13C(=O)Nc1ccc(C#CCCO)cc13)CC2 | 0.45
27 | NCCCCCNC(=O)[C@H]1C[C@H]2C(=O)N[C@@H](Cc3ccccc3)C(=O)N2[C@H]1c1ccc(O)cc1 | 0.842

Row | SMILES | composite z-score
28 | CC(C)OC(=O)CC(=O)CC(O)c1ccc([N+](=O)[O-])cc1 (centres undefined) | 0.113
29 | CCCNC(=O)[C@@]1(C)c2ccccc2C(=O)N(Cc2ccccc2)[C@H]1c1ccc(CO)cc1 | -1.96
30 | COC(=O)[C@@]1(Cc2ccc(OC)cc2)[C@H]2c3cc(C(=O)N4CCCC4)n(Cc4cc(C)n(C)n4)c3C[C@H]2CN1C(=O)c1ccccc1 | 0.24
31 | C=CCC(OC(C)=O)[C@@H]1[C@@H](N(Cc2ccc(-c3cccc(C(F)(F)F)c3)o2)C(=O)c2ccc(C)cc2)c2cc(OCCCO)ccc2N1C(=O)Cc1ccc(OC)cc1 (some centres undefined) | 0.197
32 | CC(=O)n1cc(C(O)C2C=CC3C(=O)N(c4ccccc4)C(=O)C3N2Nc2ccc(C(C)C)cc2)c2ccccc21 (centres undefined) | 0.617
33 | C=CCC(OC(C)=O)[C@@H]1[C@@H](N(Cc2ccc(-c3ccccc3)cc2)C(=O)c2ccc(C)cc2)c2cc(OCCCO)ccc2N1C(=O)Cc1ccc2ccccc2c1 (some centres undefined) | -0.577
34 | COc1cc(C(O)C2C=CC3C(=O)N(Cc4ccccc4)C(=O)C3N2n2cnnc2)cc(OC)c1OC (centres undefined) | 0.671
35 | COc1ccc(C(=O)Nc2cccc(CN3C(=O)[C@@]4(O[C@@H](CC(=O)N(CCO)Cc5ccccc5)[C@H]([Si](C)(C)c5ccc(OC)cc5)[C@H]4C)c4ccccc43)c2)cc1 | 1.16
36 | C=CCC(OC(C)=O)[C@@H]1[C@@H](N(Cc2ccc(-c3cccc(C(F)(F)F)c3)o2)C(=O)Cc2ccc(OC)cc2)c2cc(OCCCO)ccc2N1C(=O)Cc1ccc2ccccc2c1 (some centres undefined) | -1.85
37 | CO[C@H]1O[C@H](CO)[C@@H](OC(=O)c2ccc(Br)cc2)[C@@H]2OC(=O)[C@H](Cc3ccccc3)C/C=C/C[C@@H](Cc3ccccc3)C(=O)O[C@@H]12 | -0.0307
38 | O=C(CS)NCCCCCCNC(=O)[C@@H]1C[C@@H]2C(=O)NCC(=O)N2[C@@H]1c1ccc(O)cc1 | -0.814
39 | COCCOC(=O)N1C(=O)[C@@]2(c3cc(C#CCNC(N)=O)ccc31)[C@H](c1ccc(OCCO)cc1)N1[C@H](c3ccccc3)[C@H](c3ccccc3)OC(=O)[C@H]1[C@@H]2C(=O)NC[C@H](O)c1ccccc1 | 0.792
40 | CC(C)C[C@@H]1NC(=O)CNC(=O)[C@@]23C(=O)N[C@@H](Cc4ccccc4)C2[C@H](C)[C@@]2(C)O[C@H]2C3/C=C/C/C=C\CNC1=O (some centres undefined) | -0.134
41 | COCCOC(=O)N1C(=O)[C@@]2(c3cc(C#CC4(O)CCCCCC4)ccc31)[C@H](c1ccc(OCCO)cc1)N1[C@H](c3ccccc3)[C@H](c3ccccc3)OC(=O)[C@H]1[C@@H]2C(=O)Nc1nc2ccccc2s1 | 0.734
42 | COCCOC(=O)N1C(=O)[C@@]2(c3cc(C#CCC(C(=O)OC)C(=O)OC)ccc31)[C@H](C(=O)NC[C@H](O)c1ccccc1)[C@H]1C(=O)O[C@H](c3ccccc3)[C@H](c3ccccc3)N1[C@@H]2c1ccc(O)cc1 | 0.413
43 | C=C(C(=O)CC[C@H](OC(=O)c1ccccc1-c1ccccc1C(=O)O)c1ccccc1OCCO)C(C)C | 0.34
44 | C=C(C)[C@@H]1CC=C(C(O)C2C=CC3C(=O)N(c4ccccc4)C(=O)C3N2Nc2ccc(C#N)cc2)CC1 (some centres undefined) | 0.454
